About 83,000 compounds went through this panel and 20% of them were active in at least one assay; those are over-represented in the sample as a whole.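 Results are percent growth after 48 hours of single-concentration exposure. 100 means growth as in untreated cells, lower positive values show inhibition; negative values down to -100 show cell death.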 Activity calls are given as the source filed them. How the source made its calls: active means growth percent below 10; inactive means the rest.
Columns and labels:
Experiment in all cases: NCI-60 one-dose screen, 48 h (100 = growth as untreated, 0 = no growth, -100 = all killed)
Conditions in all cases: 10 µM
EKVX NSCLC = system: EKVX NSCLC
SN12C renal = system: SN12C renal
UO-31 renal = system: UO-31 renal
TK-10 renal = system: TK-10 renal
ACHN renal = system: ACHN renal
CAKI-1 renal = system: CAKI-1 renal
A498 renal = system: A498 renal
CCRF-CEM leukemia = system: CCRF-CEM leukemia
MOLT-4 leukemia = system: MOLT-4 leukemia

Measured: growth

CN1CCN(c2ccc(Nc3nc(NCCCNC(=O)c4ccc(F)cc4)c4sccc4n3)cc2)CC1
inactive: EKVX NSCLC 87.8% | SN12C renal 78.8% | UO-31 renal 71.6% | TK-10 renal 119% | ACHN renal 36.7% | CAKI-1 renal 69.8% | A498 renal 129% | CCRF-CEM leukemia 18.8%

COc1cc(-c2nc3cc(Cl)c(Cl)cc3[nH]2)ccc1OCc1nnc(-c2ccc(Br)cc2)o1
active: SN12C renal -39.2% | UO-31 renal -91.1% | TK-10 renal -43.4% | ACHN renal -100% | CAKI-1 renal -76.6% | A498 renal -86.5% | CCRF-CEM leukemia 7.7% | MOLT-4 leukemia -7.63%
inactive: EKVX NSCLC 14.3%

O=C1Nc2ccc(Cl)cc2/C1=C/c1cccc(OCc2ccccn2)c1
active: SN12C renal -50.6% | UO-31 renal 8.26% | ACHN renal -40.3% | CAKI-1 renal -7.95% | CCRF-CEM leukemia -23.1% | MOLT-4 leukemia 4.5%
inactive: EKVX NSCLC 10.7% | TK-10 renal 10.5% | A498 renal 95%

CCOP(=O)(OCC)O[C@H]1CC[C@]2(C)[C@H]3CC[C@@H]4[C@@H]([C@](C)(O)CCC=C(C)C)CC[C@@]4(C)[C@]3(C)CC[C@H]2C1(C)C
inactive: EKVX NSCLC 28.2% | UO-31 renal 24.8% | TK-10 renal 36.6% | ACHN renal 28% | CAKI-1 renal 25.2% | A498 renal 52.5%
active: SN12C renal -51.7% | CCRF-CEM leukemia -21.2% | MOLT-4 leukemia -15.5%

COc1cnc2c(c1)C(=O)c1c-2n(CCCNC(C)C)c(=O)c2cc(OC)c(OC)cc12
inactive: EKVX NSCLC 92.6% | SN12C renal 25% | TK-10 renal 87.6% | CAKI-1 renal 15.2% | A498 renal 105% | CCRF-CEM leukemia 16.2% | MOLT-4 leukemia 16.5%
active: ACHN renal 3.23%

O=c1[nH]c2ccc(Cl)cc2cc1CSc1ccc(Nc2nccc(-c3ccc(Cl)cc3)n2)cc1
inactive: SN12C renal 72.9% | UO-31 renal 90% | TK-10 renal 36.4% | ACHN renal 83.5% | CAKI-1 renal 84.9% | A498 renal 118% | CCRF-CEM leukemia 74.8% | MOLT-4 leukemia 46.4%

O=C(Cc1ccc2c(c1)CN(C1CCC(=O)NC1=O)C2=O)NCCc1ccccc1 (stereo not drawn)
inactive: EKVX NSCLC 67.2% | TK-10 renal 45.8% | ACHN renal 48.9% | CAKI-1 renal 63.6% | CCRF-CEM leukemia 10.6%
active: SN12C renal 8.84% | UO-31 renal -10.4% | A498 renal 1.53% | MOLT-4 leukemia -13.2%

O=C(/C=C/Nc1ccccc1)c1ccc2c(c1)Nc1ccccc1S2
inactive: EKVX NSCLC 81.4% | SN12C renal 69.2% | UO-31 renal 93.1% | TK-10 renal 96.2% | ACHN renal 84.3% | CAKI-1 renal 91.5% | A498 renal 120% | CCRF-CEM leukemia 94.2% | MOLT-4 leukemia 89.7%

Cc1ccc2nc(COc3ccc(C(=O)NNC(=S)NCCc4ccccc4)cc3)[nH]c2c1
inactive: EKVX NSCLC 95% | SN12C renal 77.3% | UO-31 renal 84.3% | TK-10 renal 111% | ACHN renal 101% | CAKI-1 renal 96.2% | A498 renal 134% | CCRF-CEM leukemia 98.3% | MOLT-4 leukemia 96.1%

Cc1cc2nc3c4ccccc4n(CCO)c3nc2cc1C
inactive: EKVX NSCLC 84.5% | SN12C renal 43.5% | UO-31 renal 28.6% | TK-10 renal 165% | CAKI-1 renal 55.4% | A498 renal 61.6% | CCRF-CEM leukemia 71.6% | MOLT-4 leukemia 78.4%
active: ACHN renal -6.25%

C=CC(=O)Nc1ccc(C(=O)/C=C/c2ccc(N(C)CCF)cc2)c(O)c1
inactive: A498 renal 17.5% | CCRF-CEM leukemia 13.1%
active: EKVX NSCLC -25% | SN12C renal -60.2% | UO-31 renal -96.6% | TK-10 renal -23.7% | ACHN renal -68.6% | CAKI-1 renal -90.8% | MOLT-4 leukemia -3.17%

O=C(CSc1nnc(-c2ccc3nc(-c4ccccc4)[nH]c3c2)o1)Nc1ccc(Br)cc1
inactive: EKVX NSCLC 81.4% | SN12C renal 45.8% | UO-31 renal 74.4% | TK-10 renal 81.3% | ACHN renal 63% | CAKI-1 renal 76.2% | A498 renal 101% | CCRF-CEM leukemia 39.4% | MOLT-4 leukemia 16.8%

Cn1cc(/C=N/Nc2cccc(Cl)n2)c2ccccc21
inactive: EKVX NSCLC 57.9% | SN12C renal 69.6% | TK-10 renal 113% | ACHN renal 71.4% | A498 renal 101% | CCRF-CEM leukemia 48.2% | MOLT-4 leukemia 32.9%

CCCCSc1nc(Nc2ccc(/C(C)=N/NC(N)=S)cc2)c(C#N)c(-c2ccc(F)cc2)n1
inactive: EKVX NSCLC 57.5% | SN12C renal 29.2% | UO-31 renal 19.6% | TK-10 renal 46% | ACHN renal 14.5% | A498 renal 63.1% | CCRF-CEM leukemia 55.3% | MOLT-4 leukemia 63.6%

COc1ccc(-c2cc(C(=O)N=Nc3c(O)[nH]c4ccc(F)cc34)c3ccccc3n2)cc1
inactive: EKVX NSCLC 86.4% | SN12C renal 65.5% | UO-31 renal 67.6% | TK-10 renal 120% | ACHN renal 68.1% | CAKI-1 renal 87.8% | A498 renal 128% | CCRF-CEM leukemia 44.2% | MOLT-4 leukemia 21.9%

O=C(CS(=O)(=O)c1oc(-c2ccc(Cl)cc2)nc1S(=O)(=O)c1ccccc1)N1CCCC1
active: SN12C renal -26.2% | UO-31 renal -100% | TK-10 renal -94.5% | ACHN renal -100% | CCRF-CEM leukemia -45%
inactive: EKVX NSCLC 74.9% | A498 renal 110%

O=C(O)CCCCCCCCCCN1C(=O)/C(=C/c2cnc(-c3ccc(Cl)cc3)s2)SC1=S
active: SN12C renal -57.4%
inactive: UO-31 renal 38.1% | ACHN renal 22.1% | CAKI-1 renal 12.2% | A498 renal 83.2% | MOLT-4 leukemia 19.7%

O=C(c1ccc(Cl)cc1)C1[C@H](c2ccccc2Br)[C@@H](c2ccccc2)NC12C(=O)Nc1ccc(Br)cc12 (stereo partly drawn)
active: SN12C renal -63.5% | CAKI-1 renal 8.82% | CCRF-CEM leukemia 5.86% | MOLT-4 leukemia -9.97%
inactive: EKVX NSCLC 14.7% | UO-31 renal 13.5% | TK-10 renal 23.9% | ACHN renal 11.9% | A498 renal 74.5%

COc1cc(/C=C/C(=O)c2ccc(S(=O)(=O)NCCNc3nc(Nc4ccc(F)cc4)nc(N(C)C)n3)cc2)cc(OC)c1OC
active: SN12C renal -32.1% | ACHN renal -49% | CCRF-CEM leukemia 8.16% | MOLT-4 leukemia 8.5%
inactive: EKVX NSCLC 48.4% | UO-31 renal 40.2% | TK-10 renal 66.3% | CAKI-1 renal 20.1% | A498 renal 81.3%

Cc1ccc(CSc2nc(Cl)c(C#N)c(-c3ccc(F)cc3)n2)cc1
inactive: SN12C renal 70.2% | UO-31 renal 67.9% | TK-10 renal 91.7% | ACHN renal 85.4% | CAKI-1 renal 67.1% | A498 renal 91.6% | CCRF-CEM leukemia 67.7% | MOLT-4 leukemia 61.9%

Cc1cc(C)nc(NS(=O)(=O)c2ccc(N/C(N)=N/c3nccc(-c4cccs4)n3)cc2)n1
inactive: EKVX NSCLC 83.5% | SN12C renal 96.9% | UO-31 renal 59.1% | TK-10 renal 117% | ACHN renal 94.8% | CAKI-1 renal 74.2% | A498 renal 117% | CCRF-CEM leukemia 95% | MOLT-4 leukemia 96.8%

COc1nccnc1NS(=O)(=O)c1ccc(NC2=C(Cl)C(=O)c3nc(C)ccc3C2=O)cc1
inactive: EKVX NSCLC 88.2% | SN12C renal 99.1% | UO-31 renal 74.5% | TK-10 renal 132% | ACHN renal 109% | CAKI-1 renal 88.7% | A498 renal 94% | CCRF-CEM leukemia 97% | MOLT-4 leukemia 94.8%

O=c1[nH]c2ccccc2cc1CSc1ccc(Nc2nccc(-c3ccc4c(c3)OCO4)n2)cc1
inactive: EKVX NSCLC 94.2% | SN12C renal 96% | UO-31 renal 95.6% | TK-10 renal 89.4% | ACHN renal 94.7% | CAKI-1 renal 98% | A498 renal 121% | CCRF-CEM leukemia 98.4% | MOLT-4 leukemia 102%

COc1cc2c3c(n(CCCNCCO)c(=O)c2cc1OC)-c1nc2c(cc1C3=O)OCO2
inactive: EKVX NSCLC 79% | UO-31 renal 24.4% | A498 renal 69.3%
active: SN12C renal 8.45% | ACHN renal 2.56% | CAKI-1 renal 7.66% | CCRF-CEM leukemia 8.64% | MOLT-4 leukemia -14.4%

CCCCSc1nc(Nc2ccc(/C(C)=N/NC(N)=S)cc2)c(C#N)c(-c2ccccc2)n1
inactive: EKVX NSCLC 62.5% | SN12C renal 19.8% | UO-31 renal 11.8% | TK-10 renal 48.8% | ACHN renal 14.3% | CAKI-1 renal 33.5% | A498 renal 42.1% | CCRF-CEM leukemia 49.2% | MOLT-4 leukemia 47.3%

Clc1ccc(/C=N/Nc2ncnc3sc4c(c23)CCN(Cc2ccccc2)C4)cc1
inactive: EKVX NSCLC 56.7% | ACHN renal 27.4% | CAKI-1 renal 34.5%
active: SN12C renal -62.4% | TK-10 renal -76.1% | A498 renal -32.2% | CCRF-CEM leukemia -24.2% | MOLT-4 leukemia 4.13%

COc1ccc2[nH]c(=O)c(CSc3nccc(-c4ccc(Cl)cc4)n3)cc2c1
active: EKVX NSCLC 7.4% | UO-31 renal 7.11% | ACHN renal -46.2%
inactive: SN12C renal 34.4% | TK-10 renal 19.6% | A498 renal 45.5% | CCRF-CEM leukemia 32.6% | MOLT-4 leukemia 22%

C=C1CCC2C3(C)COC(c4cccc(F)c4)OC3CCC2(C)C1CC(O)C1=CCOC1=O (stereo not drawn)
inactive: SN12C renal 44.3% | UO-31 renal 57.1% | ACHN renal 68.6% | CAKI-1 renal 74.7% | A498 renal 125% | CCRF-CEM leukemia 23.2% | MOLT-4 leukemia 41%

COc1ccc2nc(Cl)c(-c3cc(-c4ccccc4)nc(=O)[nH]3)cc2c1
active: MOLT-4 leukemia -11.4%
inactive: EKVX NSCLC 73.3% | SN12C renal 42.9% | TK-10 renal 96.9% | ACHN renal 79% | CAKI-1 renal 74.2% | A498 renal 104% | CCRF-CEM leukemia 16.4%
